Experiments:
Assay in all cases: log2 ratio of Biotin-Ahx-Ub-VS probe labelling (fragment/DMSO); higher = less target engagement (more negative = stronger competition), active = hit call of the paper (q ≤ 0.05, log2 ratio ≤ -1)
Conditions in all cases: compound concentration: 200 uM; treatment time: 3 h
USP34 = USP34 (UniProt Q70CQ2)
Outline: (§1)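 Average log2 ratios of fragment over vehicle were obtained by unpaired t-test from global-median-normalised Spectronaut label-free quantities. Proteins with ≥2 unique peptides were included. HEK293T lysate (495 µg per sample) was treated in triplicate with fragment at 200 µM or vehicle for 3 h, then with Biotin-Ahx-Ub-VS at 0.5 µM final for 1 h, and labelled DUBs were NeutrAvidin-enriched and run by diaPASEF LC-MS/MS.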

USP36 = biological target: T1, USP36 (UniProt Q9P275)
T1 sequence (whole entry): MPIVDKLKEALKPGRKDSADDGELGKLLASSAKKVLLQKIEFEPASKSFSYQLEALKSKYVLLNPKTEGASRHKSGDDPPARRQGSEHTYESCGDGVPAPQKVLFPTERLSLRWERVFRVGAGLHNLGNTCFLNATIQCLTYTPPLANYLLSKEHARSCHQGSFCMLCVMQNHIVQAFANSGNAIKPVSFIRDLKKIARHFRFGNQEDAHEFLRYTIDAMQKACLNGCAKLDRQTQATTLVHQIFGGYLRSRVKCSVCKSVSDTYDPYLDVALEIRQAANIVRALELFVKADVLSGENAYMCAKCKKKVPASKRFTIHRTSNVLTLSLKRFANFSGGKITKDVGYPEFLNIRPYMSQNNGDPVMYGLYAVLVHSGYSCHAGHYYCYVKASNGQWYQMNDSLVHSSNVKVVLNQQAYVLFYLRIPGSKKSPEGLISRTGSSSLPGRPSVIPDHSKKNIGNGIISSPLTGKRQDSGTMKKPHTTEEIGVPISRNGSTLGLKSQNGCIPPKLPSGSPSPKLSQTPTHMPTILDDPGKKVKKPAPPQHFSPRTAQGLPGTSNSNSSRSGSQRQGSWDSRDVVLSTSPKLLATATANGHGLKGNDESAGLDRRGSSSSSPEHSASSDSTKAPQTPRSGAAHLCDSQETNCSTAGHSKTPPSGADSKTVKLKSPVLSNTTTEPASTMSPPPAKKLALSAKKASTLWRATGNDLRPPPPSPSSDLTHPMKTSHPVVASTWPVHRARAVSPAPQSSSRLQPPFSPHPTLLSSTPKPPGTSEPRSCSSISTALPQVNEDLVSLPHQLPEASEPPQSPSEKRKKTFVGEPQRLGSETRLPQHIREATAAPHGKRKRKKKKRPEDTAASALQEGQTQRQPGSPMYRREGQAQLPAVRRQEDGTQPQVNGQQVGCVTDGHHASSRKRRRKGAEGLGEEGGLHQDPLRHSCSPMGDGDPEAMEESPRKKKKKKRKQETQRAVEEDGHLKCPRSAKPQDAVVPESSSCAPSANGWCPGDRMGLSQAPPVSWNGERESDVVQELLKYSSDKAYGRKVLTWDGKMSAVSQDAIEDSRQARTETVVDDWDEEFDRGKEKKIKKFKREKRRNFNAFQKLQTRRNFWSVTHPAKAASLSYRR
Outline: as §1

USP38 = biological target: T2, USP38 (UniProt Q8NB14)
T2 sequence (whole entry): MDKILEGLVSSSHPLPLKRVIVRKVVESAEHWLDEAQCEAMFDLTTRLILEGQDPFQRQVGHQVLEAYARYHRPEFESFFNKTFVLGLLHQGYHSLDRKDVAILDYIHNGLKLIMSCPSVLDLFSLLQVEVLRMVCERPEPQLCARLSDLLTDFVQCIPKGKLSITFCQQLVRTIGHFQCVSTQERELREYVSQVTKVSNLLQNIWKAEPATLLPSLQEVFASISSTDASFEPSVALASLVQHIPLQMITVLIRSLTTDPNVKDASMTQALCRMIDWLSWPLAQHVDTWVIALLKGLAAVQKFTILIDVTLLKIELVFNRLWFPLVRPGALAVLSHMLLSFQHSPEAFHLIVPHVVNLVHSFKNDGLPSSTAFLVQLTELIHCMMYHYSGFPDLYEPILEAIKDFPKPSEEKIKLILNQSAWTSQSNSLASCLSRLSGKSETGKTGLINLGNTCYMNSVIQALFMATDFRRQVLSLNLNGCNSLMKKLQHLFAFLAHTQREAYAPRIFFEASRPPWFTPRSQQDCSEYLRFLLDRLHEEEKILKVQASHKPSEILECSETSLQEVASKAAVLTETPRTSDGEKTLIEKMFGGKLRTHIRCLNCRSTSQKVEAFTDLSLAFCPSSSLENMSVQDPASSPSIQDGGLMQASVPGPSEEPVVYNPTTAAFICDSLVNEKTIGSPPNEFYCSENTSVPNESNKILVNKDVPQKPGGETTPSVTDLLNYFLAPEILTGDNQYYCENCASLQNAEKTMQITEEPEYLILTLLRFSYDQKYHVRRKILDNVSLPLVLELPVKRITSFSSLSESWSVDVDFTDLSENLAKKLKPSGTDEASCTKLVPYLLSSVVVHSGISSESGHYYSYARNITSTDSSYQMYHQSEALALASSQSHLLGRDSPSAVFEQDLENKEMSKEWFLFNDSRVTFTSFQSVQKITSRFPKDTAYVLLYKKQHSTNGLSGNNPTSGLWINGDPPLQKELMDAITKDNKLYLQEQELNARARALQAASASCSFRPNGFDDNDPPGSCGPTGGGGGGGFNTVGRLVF
Outline: as §1

USP39 = biological target: T3, USP39 (UniProt Q53GS9)
T3 sequence (whole entry): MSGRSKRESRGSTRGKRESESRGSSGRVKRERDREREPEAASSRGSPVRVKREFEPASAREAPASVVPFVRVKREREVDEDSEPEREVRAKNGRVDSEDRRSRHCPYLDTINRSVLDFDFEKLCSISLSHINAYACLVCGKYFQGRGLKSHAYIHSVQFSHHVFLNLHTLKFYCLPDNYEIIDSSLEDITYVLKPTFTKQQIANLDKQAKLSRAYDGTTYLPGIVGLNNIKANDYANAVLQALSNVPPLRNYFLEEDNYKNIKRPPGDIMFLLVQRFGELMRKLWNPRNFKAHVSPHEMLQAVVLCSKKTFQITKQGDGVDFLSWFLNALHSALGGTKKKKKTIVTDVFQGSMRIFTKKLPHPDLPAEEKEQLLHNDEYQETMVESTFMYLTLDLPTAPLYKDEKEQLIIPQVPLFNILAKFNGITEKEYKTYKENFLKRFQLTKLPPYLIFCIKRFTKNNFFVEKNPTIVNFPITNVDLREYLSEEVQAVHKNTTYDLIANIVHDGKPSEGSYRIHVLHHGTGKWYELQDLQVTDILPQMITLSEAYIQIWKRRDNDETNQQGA
Outline: as §1

USP4 = biological target: T4, USP4 (UniProt Q13107)
T4 sequence (whole entry): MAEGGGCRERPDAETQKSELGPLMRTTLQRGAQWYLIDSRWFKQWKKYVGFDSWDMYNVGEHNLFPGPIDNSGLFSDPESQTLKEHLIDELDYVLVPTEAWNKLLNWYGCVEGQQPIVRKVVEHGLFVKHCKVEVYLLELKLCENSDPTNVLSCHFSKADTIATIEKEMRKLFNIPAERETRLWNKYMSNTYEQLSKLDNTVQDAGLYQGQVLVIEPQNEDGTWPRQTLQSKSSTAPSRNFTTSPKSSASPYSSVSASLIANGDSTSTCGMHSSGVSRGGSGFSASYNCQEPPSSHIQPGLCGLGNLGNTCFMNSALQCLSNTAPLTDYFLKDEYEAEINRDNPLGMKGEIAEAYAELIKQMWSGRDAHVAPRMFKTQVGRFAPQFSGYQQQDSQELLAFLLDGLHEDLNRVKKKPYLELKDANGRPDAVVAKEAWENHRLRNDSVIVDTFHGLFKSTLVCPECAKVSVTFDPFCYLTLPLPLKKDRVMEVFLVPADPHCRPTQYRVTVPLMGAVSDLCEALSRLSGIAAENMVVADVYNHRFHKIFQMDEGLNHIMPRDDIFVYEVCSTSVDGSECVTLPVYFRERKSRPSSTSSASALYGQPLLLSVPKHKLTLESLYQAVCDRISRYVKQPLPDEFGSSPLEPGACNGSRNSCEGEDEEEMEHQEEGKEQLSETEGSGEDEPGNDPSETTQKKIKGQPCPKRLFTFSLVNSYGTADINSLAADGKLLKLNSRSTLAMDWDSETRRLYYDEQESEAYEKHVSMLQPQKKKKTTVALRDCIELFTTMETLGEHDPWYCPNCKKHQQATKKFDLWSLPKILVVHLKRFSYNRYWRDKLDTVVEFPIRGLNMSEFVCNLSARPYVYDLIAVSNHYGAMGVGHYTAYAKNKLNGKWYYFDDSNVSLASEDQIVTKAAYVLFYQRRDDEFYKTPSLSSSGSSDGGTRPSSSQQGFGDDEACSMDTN
Outline: as §1

Measured: log2 ratio of Biotin-Ahx-Ub-VS probe labelling

Chain of USP34 (Q70CQ2 whole entry, the tested form may be a part): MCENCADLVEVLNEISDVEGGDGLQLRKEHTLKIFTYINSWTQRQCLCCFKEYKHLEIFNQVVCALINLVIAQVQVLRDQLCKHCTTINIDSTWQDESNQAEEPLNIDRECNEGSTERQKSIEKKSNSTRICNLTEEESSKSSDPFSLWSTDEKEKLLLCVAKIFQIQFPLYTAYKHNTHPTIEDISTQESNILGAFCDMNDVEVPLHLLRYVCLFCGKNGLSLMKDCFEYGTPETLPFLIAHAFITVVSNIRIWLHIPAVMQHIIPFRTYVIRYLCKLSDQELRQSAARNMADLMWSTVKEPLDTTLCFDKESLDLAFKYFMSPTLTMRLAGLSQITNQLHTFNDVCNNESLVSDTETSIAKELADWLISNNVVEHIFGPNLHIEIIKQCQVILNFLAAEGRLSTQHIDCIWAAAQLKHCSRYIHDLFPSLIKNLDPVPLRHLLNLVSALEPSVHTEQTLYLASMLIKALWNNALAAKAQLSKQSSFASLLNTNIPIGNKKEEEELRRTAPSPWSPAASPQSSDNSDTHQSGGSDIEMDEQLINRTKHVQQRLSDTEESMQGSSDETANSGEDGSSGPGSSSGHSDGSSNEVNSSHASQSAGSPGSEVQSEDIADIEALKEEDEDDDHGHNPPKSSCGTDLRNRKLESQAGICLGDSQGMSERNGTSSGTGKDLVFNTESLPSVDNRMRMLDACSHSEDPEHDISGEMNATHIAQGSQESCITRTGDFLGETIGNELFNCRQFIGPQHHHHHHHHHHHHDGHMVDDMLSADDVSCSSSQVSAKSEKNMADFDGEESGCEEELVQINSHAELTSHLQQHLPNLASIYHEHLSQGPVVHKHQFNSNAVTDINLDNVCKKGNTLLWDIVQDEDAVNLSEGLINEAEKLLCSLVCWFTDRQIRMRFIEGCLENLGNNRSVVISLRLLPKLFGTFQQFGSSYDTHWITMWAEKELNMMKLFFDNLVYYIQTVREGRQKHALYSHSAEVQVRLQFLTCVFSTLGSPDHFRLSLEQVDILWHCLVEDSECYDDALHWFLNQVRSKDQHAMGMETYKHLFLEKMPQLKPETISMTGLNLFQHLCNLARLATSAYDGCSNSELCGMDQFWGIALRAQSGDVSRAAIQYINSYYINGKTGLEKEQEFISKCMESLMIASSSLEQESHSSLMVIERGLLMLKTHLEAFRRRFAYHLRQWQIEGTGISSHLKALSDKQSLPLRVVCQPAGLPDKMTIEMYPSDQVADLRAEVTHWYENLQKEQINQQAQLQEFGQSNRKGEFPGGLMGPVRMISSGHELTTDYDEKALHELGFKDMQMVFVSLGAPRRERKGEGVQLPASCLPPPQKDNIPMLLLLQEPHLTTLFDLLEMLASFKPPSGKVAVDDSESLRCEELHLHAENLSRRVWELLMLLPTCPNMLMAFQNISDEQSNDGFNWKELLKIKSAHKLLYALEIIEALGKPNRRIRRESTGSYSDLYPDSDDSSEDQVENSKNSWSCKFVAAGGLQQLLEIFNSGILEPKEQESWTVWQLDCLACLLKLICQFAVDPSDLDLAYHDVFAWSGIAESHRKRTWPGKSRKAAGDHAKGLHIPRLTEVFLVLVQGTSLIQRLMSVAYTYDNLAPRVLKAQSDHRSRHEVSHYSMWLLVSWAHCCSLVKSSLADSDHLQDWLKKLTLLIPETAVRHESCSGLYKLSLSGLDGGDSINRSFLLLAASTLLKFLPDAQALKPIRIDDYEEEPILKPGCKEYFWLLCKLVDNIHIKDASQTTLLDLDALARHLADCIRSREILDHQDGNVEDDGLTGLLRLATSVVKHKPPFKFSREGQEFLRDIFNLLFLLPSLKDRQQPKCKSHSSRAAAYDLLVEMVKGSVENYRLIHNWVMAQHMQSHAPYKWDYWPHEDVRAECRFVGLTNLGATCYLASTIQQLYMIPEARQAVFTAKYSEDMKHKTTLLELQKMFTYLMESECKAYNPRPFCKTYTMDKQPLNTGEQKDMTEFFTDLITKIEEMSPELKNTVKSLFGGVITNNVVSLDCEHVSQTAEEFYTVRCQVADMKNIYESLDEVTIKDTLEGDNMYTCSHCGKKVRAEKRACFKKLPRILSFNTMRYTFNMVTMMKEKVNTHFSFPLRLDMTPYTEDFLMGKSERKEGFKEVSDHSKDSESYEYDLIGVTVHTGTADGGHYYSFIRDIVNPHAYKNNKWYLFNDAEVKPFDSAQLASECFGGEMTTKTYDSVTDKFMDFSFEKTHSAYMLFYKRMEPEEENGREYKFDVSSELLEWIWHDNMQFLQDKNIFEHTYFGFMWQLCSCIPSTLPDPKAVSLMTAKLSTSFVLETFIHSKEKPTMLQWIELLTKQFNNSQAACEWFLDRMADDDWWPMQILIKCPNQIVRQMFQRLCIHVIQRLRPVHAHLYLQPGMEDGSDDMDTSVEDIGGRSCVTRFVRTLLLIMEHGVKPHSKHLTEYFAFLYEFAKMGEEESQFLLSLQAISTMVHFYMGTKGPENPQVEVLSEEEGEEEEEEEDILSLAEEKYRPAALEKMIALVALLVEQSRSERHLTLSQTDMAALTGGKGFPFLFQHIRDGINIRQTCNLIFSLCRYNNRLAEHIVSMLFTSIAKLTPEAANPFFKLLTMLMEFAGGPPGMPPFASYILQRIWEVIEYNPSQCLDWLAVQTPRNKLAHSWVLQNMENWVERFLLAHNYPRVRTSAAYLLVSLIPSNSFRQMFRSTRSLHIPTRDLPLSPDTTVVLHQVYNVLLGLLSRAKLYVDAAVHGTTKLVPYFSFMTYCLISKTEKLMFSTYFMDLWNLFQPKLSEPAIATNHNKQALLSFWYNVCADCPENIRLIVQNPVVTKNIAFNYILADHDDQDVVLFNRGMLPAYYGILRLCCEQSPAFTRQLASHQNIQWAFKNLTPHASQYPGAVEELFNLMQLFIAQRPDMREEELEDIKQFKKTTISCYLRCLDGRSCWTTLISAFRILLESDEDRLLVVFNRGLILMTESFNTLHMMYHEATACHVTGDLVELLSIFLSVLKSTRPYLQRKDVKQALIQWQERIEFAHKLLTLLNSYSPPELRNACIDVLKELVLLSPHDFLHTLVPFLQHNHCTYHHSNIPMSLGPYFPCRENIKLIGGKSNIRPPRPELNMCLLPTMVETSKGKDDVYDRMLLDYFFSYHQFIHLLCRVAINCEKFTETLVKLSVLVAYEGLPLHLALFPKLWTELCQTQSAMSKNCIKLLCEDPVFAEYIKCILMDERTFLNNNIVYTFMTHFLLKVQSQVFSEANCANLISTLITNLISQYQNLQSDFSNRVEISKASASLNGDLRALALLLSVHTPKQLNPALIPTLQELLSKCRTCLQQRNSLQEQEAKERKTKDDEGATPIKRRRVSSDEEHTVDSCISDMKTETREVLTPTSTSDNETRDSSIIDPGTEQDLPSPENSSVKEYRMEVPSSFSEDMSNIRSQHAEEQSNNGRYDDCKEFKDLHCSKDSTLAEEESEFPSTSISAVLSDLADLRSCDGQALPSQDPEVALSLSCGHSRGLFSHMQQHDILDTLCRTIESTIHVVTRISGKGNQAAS

CCN(C(=O)CCl)C1CCS(=O)(=O)C1 (stereo not given)
inactive: USP34 -0.11 | USP36 -0.152 | USP38 -0.0197 | USP39 -0.0969 | USP4 0.159

Reference: the supplement of paper PMC11732987, “Enantioselective OTUD7B fragment discovery through chemoproteomics screening and high-throughput optimisation” (Communications Chemistry, 2025)
